The panel holds about 83,000 compounds, 20% with a hit somewhere; the sample as a whole holds those more often.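 Cells were grown in 96-well plates and exposed to the test compound at a single concentration for 48 hours; results are reported as percent growth, with values below 10 considered active.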 A number with no mark means an inactive call. Calls of active or inactive are those of the source.

Common to all, as to test: NCI-60 one-dose screen, 48 h (100 = growth as untreated, 0 = no growth, -100 = all killed)
For one test, the system named is SK-MEL-2 melanoma. To be noted: 10 µM unless noted.
The subject of a further test is EKVX NSCLC. As to conditions: 10 µM unless noted.
Another test relates to SN12C renal. To be noted: 10 µM unless noted.
A further test deals with UO-31 renal. To be noted: 10 µM unless noted.
The test system of the next test is TK-10 renal. To be noted: 10 µM unless noted.
The test system of a further test is ACHN renal. As to conditions: 10 µM unless noted.
The test system of the next test is CAKI-1 renal. To be noted: 10 µM.
The test system of a further test is A498 renal. To be noted: 10 µM unless noted.
A further test concerns CCRF-CEM leukemia. To be noted: 10 µM unless noted.
The subject of a further test is MOLT-4 leukemia. As to conditions: 10 µM unless noted.
The test system of a further test is SR leukemia. As to conditions: 10 µM unless noted.
Another test deals with RPMI-8226 leukemia. To be noted: 10 µM unless noted.
A further test deals with OVCAR-8 ovarian. As to conditions: 10 µM unless noted.
Another test has as its system OVCAR-5 ovarian. To be noted: 10 µM unless noted.
In the next test the test system is OVCAR-4 ovarian. As to conditions: 10 µM unless noted.
A further test concerns SK-OV-3 ovarian. To be noted: 10 µM unless noted.
Another test concerns IGROV1 ovarian. As to conditions: 10 µM unless noted.
The test system of a further test is HS 578T breast. As to conditions: 10 µM unless noted.
A further test concerns NCI/ADR-RES ovarian. To be noted: 10 µM unless noted.
The next test relates to OVCAR-3 ovarian. As to conditions: 10 µM unless noted.

As to `CN1CCN(Cc2ccc(NC(=O)c3cncc(C#Cc4cnc5ccc(O[C@H]6CCOC6)nn45)c3)cc2C(F)(F)F)CC1`, the growth in the test with SK-MEL-2 melanoma is -88% (active); in the test on EKVX NSCLC, -69.7% (active); in the test with SN12C renal, -48.4% (active); in the test on UO-31 renal, -94% (active); in the test on TK-10 renal, -87.2% (active); in the test with ACHN renal, -97.1% (active). Besides, the growth in the test with CAKI-1 renal was -96.2% (active); in the test with A498 renal, -92.9% (active); in the test with CCRF-CEM leukemia, 2.84% (active); with MOLT-4 leukemia it was -1.92% (active); in the test on SR leukemia it was -22.8% (active); in the test with RPMI-8226 leukemia, -15.3% (active). For the same compound, the growth in the test on OVCAR-8 ovarian is -72.6% (active); in the test on OVCAR-5 ovarian, -62.5% (active); in the test on OVCAR-4 ovarian, -58.9% (active); with SK-OV-3 ovarian, -26% (active); in the test with IGROV1 ovarian it was -57.6% (active); in the test with HS 578T breast, -34.1% (active). Also, the growth in the test on NCI/ADR-RES ovarian is -30.9% (active).
For `CC(C)SC1=NC(=C(C(=N1)NC2=ClC=CC=C2)C#N)C3=CC=CC=C3`, the growth in the test on SK-MEL-2 melanoma is 125%; in the test with EKVX NSCLC, 84%; in the test on SN12C renal, 36.7%; in the test with UO-31 renal it was 24.7%; with TK-10 renal, 112%; in the test with ACHN renal, 23.4%. For the same compound, the growth in the test on CAKI-1 renal was 64.5%; in the test on A498 renal it was 71.6%; with CCRF-CEM leukemia it was 63.4%; with MOLT-4 leukemia, 83.3%; in the test on SR leukemia, 69.3%; in the test with RPMI-8226 leukemia, 88.2%. Also, the growth was 46.8% in the test with OVCAR-8 ovarian; 80.3% with OVCAR-5 ovarian; -4.9% (active) with OVCAR-4 ovarian; 88.5% with SK-OV-3 ovarian; -5.3% (active) in the test with IGROV1 ovarian; 65.4% in the test on HS 578T breast. The growth with NCI/ADR-RES ovarian is 52.7%.
For the compound `N#C/C(=C\c1ccc2ccccc2c1)C(=O)Nc1sc2c(c1C#N)CCC2`, the growth in the test with SK-MEL-2 melanoma is 100%; in the test with EKVX NSCLC, 94.8%; in the test on SN12C renal, 95.5%; with UO-31 renal it was 78.2%; in the test with TK-10 renal, 108%; in the test on ACHN renal it was 104%. The growth in the test on CAKI-1 renal is 88.2%; in the test with A498 renal, 93.9%; in the test on CCRF-CEM leukemia, 103%; in the test with MOLT-4 leukemia it was 101%; with SR leukemia, 90.9%; in the test with RPMI-8226 leukemia it was 105%. Besides, the growth with OVCAR-8 ovarian was 100%; with OVCAR-5 ovarian, 111%; in the test on OVCAR-4 ovarian it was 105%; in the test on SK-OV-3 ovarian, 99.8%; in the test on IGROV1 ovarian, 107%; in the test with HS 578T breast, 104%. Further, in the test on NCI/ADR-RES ovarian, the growth was 103%.
With `O=C1c2c(c3c4cc(Br)ccc4[nH]c3c3ccc4ccccc4c23)C(=O)N1CCN1CCCCC1`, the growth in the test on SK-MEL-2 melanoma is 112%; in the test on EKVX NSCLC it was 81.1%; in the test with SN12C renal, 41.1%; in the test with UO-31 renal, 48.7%; with TK-10 renal, 132%; in the test with ACHN renal, 18.5%. For the same compound, the growth in the test with CAKI-1 renal was 31.2%; with A498 renal, 72.7%; in the test on CCRF-CEM leukemia, -0.774% (active); in the test on MOLT-4 leukemia, -1.44% (active); in the test with SR leukemia, -21.6% (active); in the test with RPMI-8226 leukemia it was -36.5% (active). Also, the growth was -51.8% (active) in the test on OVCAR-8 ovarian; 99.8% in the test on OVCAR-5 ovarian; 95.2% with OVCAR-4 ovarian; 57% with SK-OV-3 ovarian; 59.8% in the test with IGROV1 ovarian; 104% in the test with HS 578T breast. For the same compound, in the test with NCI/ADR-RES ovarian, the growth was 6.23% (active).
`CC(C)Sc1nc(NC2CC2)c(C#N)c(-c2ccccc2)n1`: the growth was 124% with SK-MEL-2 melanoma; 101% in the test on EKVX NSCLC; 57.8% in the test on SN12C renal; 48.5% in the test on UO-31 renal; 123% in the test with TK-10 renal; 29.1% in the test on ACHN renal. The growth with CAKI-1 renal is 68%; with A498 renal it was 64.5%; with CCRF-CEM leukemia it was 85.1%; in the test on MOLT-4 leukemia, 92.6%; in the test with SR leukemia, 96.5%; in the test with RPMI-8226 leukemia, 91%. Besides, the growth is 84.9% in the test on OVCAR-8 ovarian; 84.4% with OVCAR-5 ovarian; -8.11% (active) in the test with OVCAR-4 ovarian; 78.6% in the test with SK-OV-3 ovarian; 19.8% in the test on IGROV1 ovarian; 68.7% in the test with HS 578T breast. For the same compound, the growth with NCI/ADR-RES ovarian is 74.5%.
Turning to `O=C1c2c(c3c4cccnc4[nH]c3c3ccc4ccccc4c23)C(=O)N1CCN1CCNCC1`, the growth is 113% in the test with SK-MEL-2 melanoma; 92.4% in the test on EKVX NSCLC; 76.7% in the test on SN12C renal; 58% in the test on UO-31 renal; 136% in the test with TK-10 renal; 37% in the test with ACHN renal. Moreover, the growth is 52.2% with CAKI-1 renal; 70.2% with A498 renal; 27.2% with CCRF-CEM leukemia; 8.49% (active) in the test on MOLT-4 leukemia; -6.6% (active) in the test with SR leukemia; 74.3% with RPMI-8226 leukemia. Further, the growth in the test with OVCAR-8 ovarian is 50.8%; with OVCAR-5 ovarian, 113%; in the test on OVCAR-4 ovarian, 105%; in the test with SK-OV-3 ovarian it was 101%; in the test on IGROV1 ovarian, 51.7%; with HS 578T breast it was 107%. The growth in the test on NCI/ADR-RES ovarian is 81.4%.
Consider `C#CCOc1ccccc1C(Nc1ccccc1)c1nnnn1C1CCCCC1` (configuration not stated), for which the growth was 110% with SK-MEL-2 melanoma; 95.9% in the test on EKVX NSCLC; 104% in the test with SN12C renal; 78.5% in the test on UO-31 renal; 106% with TK-10 renal; 93.9% in the test on ACHN renal. For the same compound, the growth was 59.6% in the test with CAKI-1 renal; 104% in the test on A498 renal; 92.7% in the test on CCRF-CEM leukemia; 88.3% in the test with MOLT-4 leukemia; 98.1% with SR leukemia; 89.7% with RPMI-8226 leukemia. Further, the growth with OVCAR-8 ovarian is 101%; in the test with OVCAR-5 ovarian, 91.9%; in the test on OVCAR-4 ovarian, 94.5%; in the test on SK-OV-3 ovarian it was 101%; with IGROV1 ovarian, 89.6%; with OVCAR-3 ovarian it was 109%. Moreover, the growth in the test on NCI/ADR-RES ovarian is 96.1%.
For `N#Cc1c(-c2ccccc2)cc(-c2c[nH]c3ccccc23)nc1-c1c[nH]c2ccccc12`, the growth in the test with SK-MEL-2 melanoma is 97.7%; with EKVX NSCLC, 83.1%; in the test on SN12C renal it was 95.6%; in the test with UO-31 renal, 68.3%; with TK-10 renal, 124%; in the test with ACHN renal, 96.4%. The growth in the test on CAKI-1 renal is 87.3%; with A498 renal, 98.7%; in the test on CCRF-CEM leukemia, 103%; in the test with MOLT-4 leukemia, 102%; with SR leukemia it was 96.7%; in the test on RPMI-8226 leukemia, 101%. Besides, the growth in the test on OVCAR-8 ovarian is 98.7%; in the test on OVCAR-5 ovarian, 103%; with OVCAR-4 ovarian it was 104%; in the test with SK-OV-3 ovarian it was 93.3%; in the test on IGROV1 ovarian, 82.1%; in the test with HS 578T breast, 93.4%. In addition, in the test on NCI/ADR-RES ovarian, the growth is 98.3%.

Values taken from PubChem BioAssay (NCI).
